Experimental data from PubChem BioAssay.
The source made the active and inactive calls. Cut-off read from the data, not from the text of the source: active = fold change permeability below about 0.7 or above about 1.3; inactive = in between.

Test: modulators of brain endothelial barrier permeability, primary screen, cell-based, FITC-avidin fluorescence, HTS (AID 1963498); note: test concentration not given here
Conditions: actives lie on both sides

Fold change permeability, active:
COc1cc2ncnc(-n3nc(-c4ccccn4)nc3N)c2cc1OC 2
COC1=C(OC)C(=O)c2ccccc2C1=O 1.4
O=C1NC(=O)C(c2ccccc2[N+](=O)[O-])=C1Nc1ccc(O)c(Cl)c1 1.4
N#CC(=C(/N)Sc1ccccc1N)/C(C#N)=C(\N)Sc1ccccc1N 1.6
Oc1cc2c(cc1O)C(c1ccccc1)CNCC2 (centres undefined) 0.7
CCOC(=O)c1c(CSc2ccccc2)n(C)c2cc(Br)c(O)c(CN(C)C)c12 1.4

Fold change permeability, inactive:
CCCCCC(O)CCCC(=O)O (centres undefined) 1
NCCS(=O)O 1
CCC(=O)NS(=O)(=O)c1ccc(-c2c(-c3ccccc3)noc2C)cc1 0.9
NC(=O)c1sc(-c2ccsc2)cc1N 0.9
CCCNC(=O)NS(=O)(=O)c1ccc(Cl)cc1 0.9
O=C(/C=C/c1ccc(O)cc1)c1ccc(O)cc1O 1.2
O=C1c2c(O)cc(O)cc2O[C@H](c2ccc(O)c(O)c2)[C@H]1O 1
CN(C)CCOC(=O)COc1ccc(Cl)cc1 0.9
CNCCCC1c2ccccc2C=Cc2ccccc21 1.1
CC(=O)Nc1ccc(C(=O)Nc2ccc(F)cc2N)cc1 0.8
Clc1ccc2c(c1)C(N1CCNCC1)=Nc1ccccc1O2 1.2
O=C(O)/C=C\C(=O)Nc1ccc(Oc2cccc(Oc3ccc(NC(=O)/C=C\C(=O)O)cc3)c2)cc1 0.9
O=C(O)C1=CC(=C(c2ccc(O)c(C(=O)O)c2)c2ccc(O)c(C(=O)O)c2)C=CC1=O 0.9
